In PubChem BioAssay (NCI) one finds growth inhibition data, which are given here for six compounds.

A short description of assay [1]: NCI Yeast Anticancer Drug Screen. Data for the rad50 strain (AID 155).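 Also: 0% = growth of vehicle-only cultures of the same strain.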 As to conditions: S. cerevisiae rad50 strain growth inhibition, stronger effect = higher value. In a few lines: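 Genetically altered yeast (DNA repair pathway); compound treatment; growth inhibition vs vehicle ctrl.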
The nature of assay [2]: NCI Yeast Anticancer Drug Screen. Data for the mec2-1 strain (AID 157). As to conditions: S. cerevisiae mec2-1 strain, stronger effect = higher value. Summed up: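 Vehicle-treated cultures served as reference for growth inhibition of compound-exposed mec2-1 yeast.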
Assay [3] can be described thus: NCI Yeast Anticancer Drug Screen. Data for the sgs1 mgt1 strain (AID 161).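 Also: 0% = growth of cultures given vehicle only.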 As to conditions: S. cerevisiae sgs1 mgt1 strain, stronger effect = higher value. Summed up:
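Mutant yeast exposed to compound; growth scored against vehicle-only wells.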

A short description of assay [4]: NCI Yeast Anticancer Drug Screen. Data for the cln2 rad14 strain (AID 165).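 Also: 0% = growth equal to vehicle treated cultures.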 As to conditions: S. cerevisiae cln2 rad14 strain, stronger effect = higher value. Summed up:
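Each compound was tested on cln2 rad14 yeast. Inhibition of growth was calculated against vehicle-exposed controls.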

Assay [5] can be described thus: NCI Yeast Anticancer Drug Screen. Data for the bub3 strain (AID 167). To be noted: S. cerevisiae bub3 mutant strain, stronger effect = higher value. In a few lines:
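Yeast carrying a defined mutation is treated with each compound, and growth is compared with that of vehicle-exposed cells to give inhibition.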

Assay [6] can be described thus: NCI Yeast Anticancer Drug Screen. Data for the mlh1 rad18 strain (AID 175). As to conditions: S. cerevisiae mlh1 rad18 strain growth inhibition, stronger effect = higher value. In a few lines: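 Vehicle-treated cultures served as the reference for growth inhibition in a yeast strain carrying DNA damage repair alterations exposed to each compound.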
Setting [7] is: at 5.0 µM (retest, dose inferred, filed as 0.5).
[8] abbreviates: at 50.0 µM (retest, dose inferred, filed as 5.0).

About 79,000 compounds went through this panel and 15% of them were active in at least one assay; those are over-represented in the sample as a whole. A number with no mark means an inactive call. Calls of active or inactive are those of the source. Rule as the data show it: active = growth inhibition above about 70%; inactive = the rest.

In the case of `CN1CCC(CN2c3ccccc3Sc3ccccc32)C1` (stereo not drawn), the growth inhibition was 2% in assay [1] (setting [7]); 16% in assay [1] (setting [8]); 38.5% in assay [1] (at 50.0 µM); 2% in assay [2] (setting [7]); -27% in assay [2] (setting [8]); -22.9% in assay [2] (at 50.0 µM). Moreover, the growth inhibition in assay [3] (setting [7]) was -8%; in assay [3] (setting [8]), 11%; in assay [3] (at 50.0 µM), 21.1%; in assay [4] (setting [7]), -17%; in assay [4] (setting [8]), -1%; in assay [4] (at 50.0 µM) it was 51.2%. The growth inhibition in assay [5] (setting [7]) is 26%; in assay [5] (setting [8]) it was 6%; in assay [5] (at 50.0 µM), 19.4%; in assay [6] (setting [7]) it was 11%; in assay [6] (setting [8]) it was 16%; in assay [6] (at 50.0 µM) it was 32.2%.

Consider `CC(C)=CCCC(C)C1=C(O)C(=O)C(C)=CC1=O` (stereo not drawn), for which the growth inhibition is 25% in assay [1] (setting [7]); 97% (active) in assay [1] (setting [8]); 88.8% (active) in assay [1] (at 50.0 µM); 19% in assay [2] (setting [7]); 98% (active) in assay [2] (setting [8]); 93.3% (active) in assay [2] (at 50.0 µM). The growth inhibition in assay [3] (setting [7]) is 15%; in assay [3] (setting [8]) it was 99% (active); in assay [3] (at 50.0 µM), 90.8% (active); in assay [4] (setting [7]), 24%; in assay [4] (setting [8]), 86% (active); in assay [4] (at 50.0 µM), 70%. In addition, the growth inhibition in assay [5] (setting [7]) is 19%; in assay [5] (setting [8]), 99% (active); in assay [5] (at 50.0 µM) it was 90.6% (active); in assay [6] (setting [7]) it was 25%; in assay [6] (setting [8]) it was 98% (active); in assay [6] (at 50.0 µM), 87% (active).

As for `O=C1C(=O)c2cccnc2-c2ncccc21`, the growth inhibition was 93% (active) in assay [1] (setting [7]); 98% (active) in assay [1] (setting [8]); 90.8% (active) in assay [1] (at 50.0 µM); 95% (active) in assay [2] (setting [7]); 98% (active) in assay [2] (setting [8]); 93.6% (active) in assay [2] (at 50.0 µM). The growth inhibition in assay [3] (setting [7]) is 95% (active); in assay [3] (setting [8]) it was 99% (active); in assay [3] (at 50.0 µM) it was 93.2% (active); in assay [4] (setting [7]), 73% (active); in assay [4] (setting [8]), 96% (active); in assay [4] (at 50.0 µM), 91% (active). For the same compound, the growth inhibition was 96% (active) in assay [5] (setting [7]); 98% (active) in assay [5] (setting [8]); 92.2% (active) in assay [5] (at 50.0 µM); 94% (active) in assay [6] (setting [7]); 98% (active) in assay [6] (setting [8]); 91.5% (active) in assay [6] (at 50.0 µM).

Turning to `COc1cc(/C=C/C(=O)CC(=O)/C=C/c2ccc(O)c(OC)c2)ccc1O`, the growth inhibition in assay [1] (setting [7]) was 55%; in assay [1] (setting [8]), 95% (active); in assay [1] (at 50.0 µM) it was 83.8% (active); in assay [2] (setting [7]), 74% (active); in assay [2] (setting [8]), 93% (active); in assay [2] (at 50.0 µM), 87.1% (active). Also, the growth inhibition was 20% in assay [3] (setting [7]); 89% (active) in assay [3] (setting [8]); 88% (active) in assay [3] (at 50.0 µM); 15% in assay [4] (setting [7]); 88% (active) in assay [4] (setting [8]); 84.3% (active) in assay [4] (at 50.0 µM). Also, the growth inhibition in assay [5] (setting [7]) is 27%; in assay [5] (setting [8]) it was 80% (active); in assay [5] (at 50.0 µM), 83.7% (active); in assay [6] (setting [7]) it was 55%; in assay [6] (setting [8]) it was 91% (active); in assay [6] (at 50.0 µM), 85.5% (active).

For `O=C(O)c1cc2c(s1)C(=O)c1sccc1C2=O`, the growth inhibition was 37% in assay [1] (setting [7]); 75% (active) in assay [1] (setting [8]); 71.5% (active) in assay [1] (at 50.0 µM); 33% in assay [2] (setting [7]); 69% in assay [2] (setting [8]); 57.6% in assay [2] (at 50.0 µM). Moreover, the growth inhibition in assay [3] (setting [7]) was 39%; in assay [3] (setting [8]), 66%; in assay [3] (at 50.0 µM), 72% (active); in assay [4] (setting [7]), 12%; in assay [4] (setting [8]) it was 30%; in assay [4] (at 50.0 µM), 54.9%. Also, the growth inhibition in assay [5] (setting [7]) is 36%; in assay [5] (setting [8]), 79% (active); in assay [5] (at 50.0 µM), 71.2% (active); in assay [6] (setting [7]), 39%; in assay [6] (setting [8]), 79% (active); in assay [6] (at 50.0 µM), 92.8% (active).

Turning to `Cc1ccc(N2C(=O)C=CC2=O)cc1`, the growth inhibition is 95% (active) in assay [1] (setting [7]); 99% (active) in assay [1] (setting [8]); 99.3% (active) in assay [1] (at 50.0 µM); 99% (active) in assay [2] (setting [7]); 99% (active) in assay [2] (setting [8]); 99.5% (active) in assay [2] (at 50.0 µM). Moreover, the growth inhibition is 89% (active) in assay [3] (setting [7]); 99% (active) in assay [3] (setting [8]); 99.7% (active) in assay [3] (at 50.0 µM); 92% (active) in assay [4] (setting [7]); 100% (active) in assay [4] (setting [8]); 99.5% (active) in assay [4] (at 50.0 µM). For the same compound, the growth inhibition was 99% (active) in assay [5] (setting [7]); 99% (active) in assay [5] (setting [8]); 98.9% (active) in assay [5] (at 50.0 µM); 82% (active) in assay [6] (setting [7]); 100% (active) in assay [6] (setting [8]); 99.2% (active) in assay [6] (at 50.0 µM).
